According to PubChem BioAssay (Tox21):
Values joined by “and” are separate entries in the source; they are usually repeats but may differ in a detail not shown here. Equal values may be shown once. Results filed as inconclusive are left out. Where a call stands in place of a potency, no number is given. A structure can be active in one record and inactive in another. Active and inactive are the calls of the source. Unless noted, the call rests on the fitted dose curve; in most records, active means well fitted curve in the direction sought with a large enough effect in the repeat runs; inconclusive means weak or mixed curves; inactive means no such curve, though single readings can be large; an effect the other way counts as inactive or inconclusive.

What was measured:
[1] = qHTS assay to identify small molecule agonists of H2AX - cell viability counter screen (AID 1224847; calls by dose curve; further: nearly all actives have a fitted effect of over 30% in size; further: potency means the concentration at half of the fitted maximal effect)
Outline: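 For this counter screen, overnight-attached CHO-K1 cells received test compounds (15 concentrations, 0.76% DMSO final); 3 hr later at 37C, CellTiter-Glo reagent was added and luminescence recorded after 30 min at room temperature.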

[2] = qHTS assay to identify small molecule antagonists of the estrogen related receptor (ERR) signaling pathway from Tox21 library (AID 1224848); further: nearly all actives have a fitted effect of over 50% in size; further: potency means the concentration at half of the fitted maximal effect
Outline: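 ERR reporter cell line (from NTP) seeded 2,000 cells/well, rested 6 h at 37 C/5% CO2, then pin-dosed with compounds in DMSO. After 18 h at 37 C, ONE-Glo added; luminescence read after 30 min at room temperature.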

[3] = qHTS assay to identify small molecule agonists of the estrogen related receptor (ERR) signaling pathway from Tox21 library (AID 1224849; calls by dose curve; further: nearly all actives have a fitted effect of over 15% in size); settings: ERR reporter cell line, ONE-Glo luciferase, 18 h; at 92.4 µM (top of the series) unless noted
Outline: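 Screening used an NTP-provided ERR luciferase cell line. Compounds in DMSO were added 6 h after seeding and left 18 h at 37 C before a 30 min ONE-Glo step and luminescence reading.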

[4] = qHTS RealTime-Glo MT Cell Viability Assay in HepG2 cells - 24 hour (AID 1224867); further: nearly all actives have a fitted effect of over 50% in size; further: potency means the concentration at half of the fitted maximal effect
Outline: (§1)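 HepG2 cells (600/well) were dispensed with RealTime-Glo reagents, incubated 5 h at 37 °C, then treated with compounds in DMSO for up to 40 h. Nonlytic NanoLuc luminescence reflecting viable cells was read at each stated time point.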

[5] = A CellTox Green Cytotoxicity Assay to monitor cytotoxicity in HEK293 cells - 0 hour (AID 1224869); further: nearly all actives have a fitted effect of over 50% in size
Outline: (§2)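 Fluorescence intensity, read at 0, 8, 16, 24, 32 and 40 h of compound treatment, reflected dye binding to DNA of dead HEK293 cells; compounds (23 nL, DMSO) were added 5 h after plating cells with reagent.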

[6] = A CellTox Green Cytotoxicity Assay to monitor cytotoxicity in HepG2 cells - 16 hour (AID 1224876); further: nearly all actives have a fitted effect of over 45% in size; further: potency means the concentration at half of the fitted maximal effect
Outline: (§3)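 Using 1536-well format, dye-containing HepG2 suspension was seeded, allowed 5 h at 37 C/5% CO2, dosed by pintool with compounds, positive and negative controls, and imaged for fluorescence across 40 h.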

[7] = qHTS RealTime-Glo MT Cell Viability Assay in HepG2 cells - 32 hour (AID 1224877); further: nearly all actives have a fitted effect of over 55% in size; further: potency means the concentration at half of the fitted maximal effect
Outline: as §1

[8] = A CellTox Green Cytotoxicity Assay to monitor cytotoxicity in HepG2 cells - 24 hour (AID 1224878); further: nearly all actives have a fitted effect of over 45% in size; further: potency means the concentration at half of the fitted maximal effect
Outline: as §3

[9] = A CellTox Green Cytotoxicity Assay to monitor cytotoxicity in HepG2 cells - 40 hour (AID 1224879); further: nearly all actives have a fitted effect of over 40% in size; further: potency means the concentration at half of the fitted maximal effect
Outline: as §3

[10] = qHTS RealTime-Glo MT Cell Viability Assay in HEK293 cells - 0 hour (AID 1224880); further: top concentration of the series differs between compounds; nearly all actives have a fitted effect of over 45% in size
Outline: (§4)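 Viable HEK293 cells reduce a cell-permeant prosubstrate; the product diffuses out and is consumed by NanoLuc in the medium to give light. Compounds went in after a 5 h incubation and plates were read over the treatment course.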

[11] = qHTS RealTime-Glo MT Cell Viability Assay in HEK293 cells - 16 hour (AID 1224872); further: nearly all actives have a fitted effect of over 50% in size; further: potency means the concentration at half of the fitted maximal effect
Outline: (§5)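 HEK293 cells seeded with NanoLuc/prosubstrate reagent, rested 5 h at 37 C, then dosed and kept at 37 C up to 40 h. Nonlytic real-time luminescence from viable cells read at 0, 8, 16, 24, 32 and 40 h.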

[12] = qHTS RealTime-Glo MT Cell Viability Assay in HepG2 cells - 8 hour (AID 1224873); further: nearly all actives have a fitted effect of over 55% in size; further: potency means the concentration at half of the fitted maximal effect
Outline: (§6)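 HepG2 cells (600/well) mixed with RealTime-Glo MT reagent, settled 5 h at 37 C/5% CO2 before compound addition. Nonlytic NanoLuc luminescence from viable-cell prosubstrate reduction read repeatedly during 40 h treatment at 37 C.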

[13] = A CellTox Green Cytotoxicity Assay to monitor cytotoxicity in HEK293 cells - 24 hour (AID 1224875); further: nearly all actives have a fitted effect of over 45% in size; further: potency means the concentration at half of the fitted maximal effect
Outline: as §2

[14] = A CellTox Green Cytotoxicity Assay to monitor cytotoxicity in HEK293 cells - 32 hour (AID 1224881); further: nearly all actives have a fitted effect of over 40% in size; further: potency means the concentration at half of the fitted maximal effect
Outline: as §2

[15] = qHTS RealTime-Glo MT Cell Viability Assay in HEK293 cells - 32 hour (AID 1224868); further: nearly all actives have a fitted effect of over 50% in size; further: potency means the concentration at half of the fitted maximal effect
Outline: as §5

[16] = qHTS RealTime-Glo MT Cell Viability Assay in HepG2 cells - 40 hour (AID 1224870); further: nearly all actives have a fitted effect of over 50% in size; further: potency means the concentration at half of the fitted maximal effect
Outline: as §6

[17] = A CellTox Green Cytotoxicity Assay to monitor cytotoxicity in HEK293 cells - 40 hour (AID 1224871); further: nearly all actives have a fitted effect of over 45% in size; further: potency means the concentration at half of the fitted maximal effect
Outline: as §2

[18] = qHTS RealTime-Glo MT Cell Viability Assay in HEK293 cells - 40 hour (AID 1224874); settings: RealTime-Glo luminescence; max response: stronger effect = lower value; further: nearly all actives have a fitted effect of over 50% in size; further: potency means the concentration at half of the fitted maximal effect
Outline: as §4

Row | SMILES | Potency [1] | Potency [2] | activity change, positive = activation [3] | Potency [4] | Potency [5] | Potency [6] | Potency [7] | Potency [8] | Potency [9] | Potency [10] | Potency [11] | Potency [12] | Potency [13] | Potency [14] | Potency [15] | Potency [16] | Potency [17] | max response [18] | Potency [18]
1 | O=S(=O)(c1ccc(Cl)cc1)c1ccc(Cl)cc1 | 57.3 µM (active) | 13.9 µM (active) | -35.9% (inactive) | inactive | inactive | inactive | inactive | inactive | inactive | inactive | – | – | – | – | – | – | – | – | –
2 | O=C(O)C1C2CCC(O2)C1C(=O)O (stereo not drawn) | inactive | inactive | 4.71% (inactive) | inactive | inactive | inactive | inactive | inactive | – | inactive | inactive | inactive | inactive | inactive | – | – | – | – | –
3 | O=C1c2ccccc2C(=O)C1C(=O)C(c1ccccc1)c1ccc(Cl)cc1 (stereo not drawn) | inactive | 9.69 µM (active) | -59.3% (inactive) | inactive | inactive | 49 µM (active) | inactive | 54.9 µM (active) | – | inactive | inactive | inactive | – | inactive | inactive | inactive | inactive | -21.2% (inactive) | –
4 | CC(Cc1ccc(C(C)(C)C)cc1)CN1C[C@@H](C)O[C@@H](C)C1 (stereo partly drawn) | 63.5 µM (active) | – | -8.81% (inactive) | inactive | inactive | – | inactive | – | – | inactive | – | inactive | 49 µM (active) | 49 µM (active) | inactive | inactive | 49 µM (active) | – | –
5 | CCCCN(CCCC)C(=S)[S-].CCCCN(CCCC)C(=S)[S-].[Zn+2] | 80 µM (active) | 12.2 µM (active) | -74.5% (inactive) | 34.7 µM (active) | inactive | 48.9 µM (active) | 24.5 µM (active) | – | 24.5 µM (active) | inactive | 12.3 µM (active) | 21.9 µM (active) | – | 19.5 µM (active) | 11 µM (active) | – | 15.5 µM (active) | – | 11 µM (active)
6 | Oc1ccc(C2(c3ccc(O)cc3)c3ccccc3-c3ccccc32)cc1 | 89.8 µM (active) | – | -78.7% (inactive) | 54.9 µM (active) | inactive | – | – | 61.6 µM (active) | 61.6 µM (active) | inactive | 49 µM (active) | 49 µM (active) | inactive | inactive | 43.6 µM (active) | – | inactive | – | –
7 | C[C@@H]1CC[C@@]2(OC1)O[C@H]1[C@@H](O)[C@H]3[C@@H]4CC[C@H]5C[C@@H](O[C@@H]6O[C@H](CO)[C@H](O[C@@H]7O[C@H](CO)[C@@H](O)[C@H](O[C@@H]8OC[C@@H](O)[C@H](O)[C@H]8O)[C@H]7O[C@@H]7O[C@H](CO)[C@@H](O)[C@H](O[C@@H]8O[C@H](CO)[C@@H](O)[C@H](O)[C@H]8O)[C@H]7O)[C@H](O)[C@H]6O)[C@H](O)C[C@]5(C)[C@H]4CC[C@]3(C)[C@H]1[C@@H]2C | 10.7 µM (active) | 23 µM (active) | -74.6% (inactive) | 20.7 µM (active) | inactive | 13.1 µM (active) | 23.2 µM (active) | – | 11.6 µM (active) | – | 9.25 µM (active) | 16.4 µM (active) | 1.31 µM (active) | 1.64 µM (active) | 11.6 µM (active) | 26.1 µM (active) | 3.68 µM (active) | – | –
8 | C=CCC1=C(C)C(OC(=O)C2C(C=C(C)C)C2(C)C)CC1=O (stereo not drawn) | 60.1 µM (active) | 20.5 µM (active) | -28.6% (inactive) | – | inactive | – | inactive | – | – | inactive | 20.7 µM (active) | – | – | 51.9 µM (active) | 26 µM (active) | inactive | – | – | –
9 | CCCCCCCCCCCCCCCC[N+](C)(C)C | 54.6 µM (active) and 101 µM (active) and 49.2 µM (active) | – | – | inactive and 49 µM (active) and 23.9 µM (active) | inactive | 23.7 µM (active) and 49 µM (active) and 23.9 µM (active) | 43.6 µM (active) and 23.9 µM (active) | 21.1 µM (active) and 23.9 µM (active) | 21.1 µM (active) and 13.8 µM (active) and 21.3 µM (active) | – | 10.6 µM (active) and 21.9 µM (active) | inactive and 49 µM (active) | 23.7 µM (active) and 43.6 µM (active) and 19 µM (active) | 23.7 µM (active) and 43.6 µM (active) and 23.9 µM (active) | 9.42 µM (active) and 21.9 µM (active) and 8.49 µM (active) | 24.5 µM (active) and 21.3 µM (active) | 23.7 µM (active) and 43.6 µM (active) and 23.9 µM (active) | – | 8.4 µM (active) and 21.9 µM (active) and 9.52 µM (active)
10 | CCCCCCCCCC[N+](C)(C)CCCCCCCCCC | 40.1 µM (active) | – | – | 7.76 µM (active) | inactive | 12.3 µM (active) | 7.76 µM (active) | 11 µM (active) | 8.71 µM (active) | inactive | 4.36 µM (active) | 19.5 µM (active) | – | 17.4 µM (active) | 1.1 µM (active) | 7.76 µM (active) | 17.4 µM (active) | – | 0.977 µM (active)
11 | CNC(C)Cc1ccc2c(c1)OCO2 (stereo not drawn) | inactive | – | – | inactive | inactive | inactive | inactive | inactive | inactive | inactive | inactive | inactive | inactive | inactive | inactive | inactive | inactive | -1.8% (inactive) | –
12 | O=c1oc2ccccc2c(O)c1Cc1c(O)c2ccccc2oc1=O | inactive | – | -18.2% [at 42.5 µM] (inactive) | inactive | – | inactive | – | inactive | inactive | – | inactive | – | inactive | inactive | inactive | inactive | inactive | – | –
13 | O=C/C(Cl)=C(/Cl)C(=O)O | inactive | inactive | -23.8% (inactive) and 0.311% (inactive) | inactive | inactive | inactive | inactive | – | 48.9 µM (active) | inactive | inactive | inactive | inactive | inactive | – | inactive | inactive | 20.3% (inactive) | –
